Data reported in PubChem BioAssay (NCI).
Compounds without any hit were thinned out: in the full panel of roughly 79,000, 15% have a hit. The source made the active and inactive calls. Cut-off read from the data, not from the text of the source: active = growth inhibition above about 70%; inactive = the rest.

What was measured:
[1] = NCI Yeast Anticancer Drug Screen. Data for the rad52 strain (AID 147);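 note: 0% = growth of vehicle-treated control cultures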; conditions: S. cerevisiae rad52 mutant growth inhibition, stronger effect = higher value
Outline: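 Read-out: growth inhibition versus vehicle-treated controls. Cells were a DNA repair-deficient yeast strain treated with compounds.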

[2] = NCI Yeast Anticancer Drug Screen. Data for the wt1 strain (AID 149);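 note: 0% = growth of vehicle-treated wt1 cultures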; conditions: S. cerevisiae wt1 strain (SPY 50644) growth inhibition, stronger effect = higher value
Outline: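 Compounds are added to wt1 yeast cultures. Growth is then measured. Inhibition is expressed relative to vehicle-treated controls.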

[3] = NCI Yeast Anticancer Drug Screen. Data for the rad50EPP+ strain (AID 151);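 note: 0% = growth of vehicle-treated control cultures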; conditions: S. cerevisiae rad50 mutant strain, stronger effect = higher value
Outline: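 Growth inhibition read against vehicle controls in rad50EPP+ yeast, a strain altered in DNA damage repair, after compound exposure.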

[4] = NCI Yeast Anticancer Drug Screen. Data for the rad50 strain (AID 155);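 note: 0% = growth of vehicle-only cultures of the same strain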; conditions: S. cerevisiae rad50 strain growth inhibition, stronger effect = higher value
Outline: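 Inhibition values express reduced yeast growth in compound-treated cultures relative to vehicle-treated controls.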

[5] = NCI Yeast Anticancer Drug Screen. Data for the mec2-1 strain (AID 157); conditions: S. cerevisiae mec2-1 strain, stronger effect = higher value
Outline: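 Yeast mec2-1 mutant treated with compound. Readout: growth inhibition vs vehicle controls.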

[6] = NCI Yeast Anticancer Drug Screen. Data for the rad14 strain (AID 159);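 note: 0% = growth of vehicle-treated control cultures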; conditions: S. cerevisiae rad14 strain growth inhibition, stronger effect = higher value
Outline: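 A mutant yeast strain defective in DNA damage repair is treated with compound; inhibition of its growth is scored against untreated, vehicle-exposed cultures.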

[7] = NCI Yeast Anticancer Drug Screen. Data for the sgs1 mgt1 strain (AID 161);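 note: 0% = growth of cultures given vehicle only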; conditions: S. cerevisiae sgs1 mgt1 strain, stronger effect = higher value
Outline: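 Mutant yeast exposed to compound; growth scored against vehicle-only wells.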

[8] = NCI Yeast Anticancer Drug Screen. Data for the CLN2oe strain (AID 163);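 note: 0% = growth of vehicle-only control cultures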; conditions: S. cerevisiae CLN2oe strain, stronger effect = higher value
Outline: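 Read-out: yeast growth inhibition, expressed relative to vehicle-only controls. The strain bears an engineered cell-cycle alteration.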

[9] = NCI Yeast Anticancer Drug Screen. Data for the cln2 rad14 strain (AID 165);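 note: 0% = growth equal to vehicle treated cultures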; conditions: S. cerevisiae cln2 rad14 strain, stronger effect = higher value
Outline: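 cln2 rad14 yeast strain; compound exposure; growth inhibition read vs vehicle controls.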

[10] = NCI Yeast Anticancer Drug Screen. Data for the bub3 strain (AID 167); conditions: S. cerevisiae bub3 mutant strain, stronger effect = higher value
Outline: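 Steps: expose the mutant yeast strain to compound; grow alongside vehicle-treated cultures; measure growth; express inhibition against the vehicle cultures.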

[11] = NCI Yeast Anticancer Drug Screen. Data for the wt2 strain (AID 169);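 note: 0% = growth of vehicle-treated yeast cultures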; conditions: S. cerevisiae wt2 strain growth inhibition, stronger effect = higher value
Outline: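 Read-out: growth inhibition versus vehicle-treated control cultures after compound exposure of the yeast strain.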

[12] = NCI Yeast Anticancer Drug Screen. Data for the mlh1 strain (AID 171);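 note: 0% = growth of vehicle-treated control cultures of the same strain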; conditions: S. cerevisiae mlh1 strain growth inhibition, stronger effect = higher value
Outline: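 Read-out: growth inhibition versus vehicle controls. Strain: engineered yeast with a defined DNA repair or cell cycle defect, compound-treated.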

[13] = NCI Yeast Anticancer Drug Screen. Data for the sgs1 strain (AID 173);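 note: 0% = growth of vehicle-only control cultures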; conditions: S. cerevisiae sgs1 mutant, stronger effect = higher value
Outline: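 Read-out: yeast growth inhibition relative to vehicle controls, following compound exposure of a strain with a defined DNA repair/cell cycle alteration.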

[14] = NCI Yeast Anticancer Drug Screen. Data for the mlh1 rad18 strain (AID 175); conditions: S. cerevisiae mlh1 rad18 strain growth inhibition, stronger effect = higher value
Outline: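 Yeast w/ defined DNA-repair lesions; compound exposure; growth vs vehicle controls → % inhibition.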

[15] = NCI Yeast Anticancer Drug Screen. Data for the rad18 strain (AID 177); conditions: S. cerevisiae rad18 mutant growth inhibition, stronger effect = higher value
Outline: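 Readout: growth inhibition vs vehicle controls. Cells: genetically altered yeast strain, DNA repair defect.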

[16] = at 5.0 µM (retest, dose inferred, filed as 0.5)
[17] = at 50.0 µM (retest, dose inferred, filed as 5.0)

Measured: growth inhibition

COc1ccc(/C=C2\SC(=S)N(C=C3C(=O)NC(=S)NC3=O)C2=O)cc1OC
active: [1]; at 33.0 µM 83% | [1]; at 100.0 µM 89% | [2]; at 33.0 µM 79% | [2]; at 100.0 µM 94% | [4]; at 33.0 µM 80% | [4]; at 100.0 µM 88% | [5]; at 33.0 µM 91% | [5]; [17] 75% | [5]; at 50.0 µM 77.8% | [5]; at 100.0 µM 93% | [6]; at 33.0 µM 85% | [6]; at 100.0 µM 92% | [7]; [17] 76% | [7]; at 50.0 µM 85.8% | [8]; at 33.0 µM 85% | [8]; at 100.0 µM 90% | [11]; at 33.0 µM 92% | [11]; at 100.0 µM 95% | [12]; at 33.0 µM 89% | [12]; at 100.0 µM 89% | [13]; at 33.0 µM 94% | [13]; at 100.0 µM 93% | [15]; at 33.0 µM 82% | [15]; at 100.0 µM 89%
inactive: [1]; at 1.2 µM 12% | [1]; at 3.7 µM 15% | [1]; at 11.0 µM 47% | [2]; at 1.2 µM 4% | [2]; at 3.7 µM 6% | [2]; at 11.0 µM 25% | [3]; at 1.2 µM 0% | [3]; at 3.7 µM 7% | [3]; at 11.0 µM 37% | [3]; at 33.0 µM 56% | [3]; at 100.0 µM 59% | [4]; at 1.2 µM 3% | [4]; at 3.7 µM 3% | [4]; [16] -2% | [4]; at 11.0 µM 37% | [4]; [17] 65% | [4]; at 50.0 µM 49.8% | [5]; at 1.2 µM 10% | [5]; at 3.7 µM 14% | [5]; [16] -16% | [5]; at 11.0 µM 58% | [6]; at 1.2 µM 6% | [6]; at 3.7 µM 15% | [6]; at 11.0 µM 52% | [7]; [16] -6% | [8]; at 1.2 µM -11% | [8]; at 3.7 µM -1% | [8]; at 11.0 µM 39% | [9]; [16] -25% | [9]; [17] 33% | [9]; at 50.0 µM 37.6% | [10]; at 1.2 µM 6% | [10]; at 3.7 µM 8% | [10]; [16] 3% | [10]; at 11.0 µM 33% | [10]; at 33.0 µM 60% | [10]; [17] -1% | [10]; at 50.0 µM 44.3% | [10]; at 100.0 µM 59% | [11]; at 1.2 µM 1% | [11]; at 3.7 µM 7% | [11]; at 11.0 µM 52% | [12]; at 1.2 µM 0% | [12]; at 3.7 µM 10% | [12]; at 11.0 µM 51% | [13]; at 1.2 µM 11% | [13]; at 3.7 µM 29% | [13]; at 11.0 µM 61% | [14]; [16] 7% | [14]; [17] 69% | [14]; at 50.0 µM 68.3% | [15]; at 1.2 µM 16% | [15]; at 3.7 µM 34% | [15]; at 11.0 µM 60%

CC1C(C#N)(C#N)C(C#N)=C(N)C1(Cl)[N+](=O)[O-] (stereo unspecified)
active: [1]; at 100.0 µM 85% | [3]; at 33.0 µM 78% | [3]; at 100.0 µM 85% | [4]; [17] 78% | [4]; at 50.0 µM 77.5% | [4]; at 100.0 µM 76% | [5]; [17] 85% | [5]; at 50.0 µM 77.4% | [5]; at 100.0 µM 81% | [7]; [17] 78% | [7]; at 50.0 µM 76% | [8]; at 100.0 µM 88% | [10]; [17] 86% | [10]; at 50.0 µM 73.8% | [10]; at 100.0 µM 84% | [11]; at 100.0 µM 92% | [12]; at 100.0 µM 89% | [13]; at 100.0 µM 90% | [14]; [17] 94% | [15]; at 100.0 µM 87%
inactive: [1]; at 1.2 µM 3% | [1]; at 3.7 µM 33% | [1]; at 11.0 µM 35% | [1]; at 33.0 µM 56% | [2]; at 1.2 µM 10% | [2]; at 3.7 µM 9% | [2]; at 11.0 µM 8% | [2]; at 33.0 µM 22% | [2]; at 100.0 µM 55% | [3]; at 1.2 µM 19% | [3]; at 3.7 µM 37% | [3]; at 11.0 µM 55% | [4]; at 1.2 µM 4% | [4]; at 3.7 µM 26% | [4]; [16] 24% | [4]; at 11.0 µM 29% | [4]; at 33.0 µM 40% | [5]; at 1.2 µM 0% | [5]; at 3.7 µM 30% | [5]; [16] 11% | [5]; at 11.0 µM 32% | [5]; at 33.0 µM 41% | [6]; at 1.2 µM 1% | [6]; at 3.7 µM 8% | [6]; at 11.0 µM 15% | [6]; at 33.0 µM 28% | [6]; at 100.0 µM 67% | [7]; [16] 11% | [8]; at 1.2 µM 19% | [8]; at 3.7 µM 39% | [8]; at 11.0 µM 48% | [8]; at 33.0 µM 53% | [9]; [16] -5% | [9]; [17] 30% | [9]; at 50.0 µM 65.8% | [10]; at 1.2 µM 12% | [10]; at 3.7 µM 12% | [10]; [16] 20% | [10]; at 11.0 µM 20% | [10]; at 33.0 µM 49% | [11]; at 1.2 µM -1% | [11]; at 3.7 µM 7% | [11]; at 11.0 µM 22% | [11]; at 33.0 µM 58% | [12]; at 1.2 µM 11% | [12]; at 3.7 µM 28% | [12]; at 11.0 µM 45% | [12]; at 33.0 µM 68% | [13]; at 1.2 µM 28% | [13]; at 3.7 µM 20% | [13]; at 11.0 µM 37% | [13]; at 33.0 µM 61% | [14]; [16] 19% | [14]; at 50.0 µM 48% | [15]; at 1.2 µM 14% | [15]; at 3.7 µM 17% | [15]; at 11.0 µM 34% | [15]; at 33.0 µM 61%
